Measured values: PubChem BioAssay (EPA / NIEHS)
Activity calls are given as the source filed them. The calls were made as follows: active = hit-call score of the fitted dose curve at least 0.9, where 1 is the maximum; inactive = score below 0.9.

read-out: ABC Transporter (ABCB11), ABCB11 (gene 8647); experiment: LTEA_HepaRG_ABCB11: Life Technologies and Expression Analysis (LTEA) Assay for ABC Transporter (ABCB11) using HepaRG (AID 2283463); conditions: mRNA level, 48 h; actives raise or lower the signal
Procedure: LTEA_HepaRG is a cell based, multiplexed-readout assay that uses HepaRG, a human liver cell line, with measurements taken at 48 hours after chemical dosing on a 96-well plate.LTEA_HepaRG_ABCB11 is one of 102 assay component(s) measured in the LTEA HepaRG cell culture assay. It is a marker of Steatosis/NR mediated transport.Data from the assay component LTEA_HepaRG_ABCB11 was analyzed into 1 endpoint. This assay endpoint, LTEA_HepaRG_ABCB11, was analyzed with bidirectional fitting relative to DMSO as the negative control and baseline of activity. Using a type of inducible reporter, measures of mRNA induction for gain or loss-of-signal activity can be used to understand regulation of transcription factor activity. To generalize the intended target to other relatable targets, this assay endpoint is annotated to the transporter intended target family, where the subfamily is ABC transporter.
A total of 1060 chemcials from the ToxCast library were tested in eight-point concentration-response experiments. Cell culture and cytotoxicity assays were conducted at Thermo Fisher Scientific's Custom Services facility (Madison, WI). A single lot of human HepaRG cells (Thermo Fisher Scientific, Frederick, MD) was used for the cell culture experiments. 96-well format collagen type I coated plates of human HepaRG cells were prepared using established methods. Briefly, cryopreserved HepaRG cells were thawed, plated at a density of approximately 100,000 cells/well in HepaRG Thaw, Plate, and General Purpose media (HPRG770, Thermo Fisher Scientific), and incubated for 48 hours. 0.5% DMSO was selected as vehicle control to balance the requisite need of DMSO in HepaRG cultures to maintain differentiation (for example, baseline metabolism, proportions of hepatocytes vs. cholangiocytes), while enabling further hepatic receptor pathway activation (for example, PXR and CAR) in response to chemical exposure. 48 hours after plating, the culture medium was replaced with HepaRG Serum-Free Incudtion Media. Cells were exposed to each test chemical in duplicate and maintained in CO2 incubators for another 48 hours. Chemical plates were thawed to room temperature and 200x concentrations of treatment groups were prepared. 8-point conentration-reponse curves were made with the highest exposure at 100 uM, followed by half-log dilutions, all in 0.5% DMSO. Each test plate contained variouse controls, induction positive controls (1mM phenobarbital), cytotoxicity positive controls ([…] aflatoxin B1), vehicle controls (0.5% DMSO), and total lysis controls (0.5% DMSO). Cell morphology images were taken using an Essen IncuCyte FLR automated microscope, with six 96-well plates imaged in about 24 minutes. Images were captured and exported and JPEG files. Spent culture media was transfered to black-well plates for the LDH assay, and remaining media was sorted at -80 C for later use. Cells were treated with RLT buffer and frozen until shipped for gene expression analysis. Total RNA was isolated from the cell suspension in 75 uL of Buffer RLT (Qiagen, Germantown, MD 20874) by Quintiles/Expression Analysis (Durham, NC) using a custom isolation procedure. Total RNA from each plate well was transferred to a preamplification plate. Fluidigm's 96.96 Dynamic ArrayTM (Fluidigm, Amsterdam, the Netherlands) technology was used for gene expression analyses by quantitative reverse transcription polymerase chain reaction (qRT-PCR, performed by Quintiles/Expression Analysis, Durham, NC)89. Standard TaqManTM Assays (Applied Biosystems/ThermoFisher Scientific, Foster City, CA) were used to assess the expression of 93 genes selected based on their selectivity and sensitivity to important hepatic receptors known to be modulated by environmental chemicals; importance in human hepatocyte functionality; and hepatotoxicity. […]

| Compound | outcome | AC50 |
| --- | --- | --- |
| CC(C)(O)C(=O)Nc1ccc([N+](=O)[O-])c(C(F)(F)F)c1 | inactive | – |
| Cc1ccccc1CO[C@@H]1C[C@@]2(C(C)C)CC[C@]1(C)O2 | inactive | – |
| O=C(O)C(F)(F)C(F)(F)C(F)(F)C(F)(F)C(F)(F)F | inactive | – |
| CCNc1nc(NC(C)C)nc(SC)n1 | – | 50 µM (active) |
| CCOC(=O)C(O)(c1ccc(Cl)cc1)c1ccc(Cl)cc1 | – | 38.9 µM (active) |
| CCC(C)(c1ccc(O)cc1)c1ccc(O)cc1 | – | 88.1 µM (active) |
| ClC(Cl)=C(c1ccc(Cl)cc1)c1ccc(Cl)cc1 | inactive | – |
| O=S(=O)(O)C(F)(F)C(F)(F)C(F)(F)C(F)(F)C(F)(F)C(F)(F)F | inactive | – |
| c1cc2ccc3cccc4ccc(c1)c2c34 | inactive | – |
| O=NN(c1ccccc1)c1ccccc1 | inactive | – |
| ClC1=C(Cl)[C@]2(Cl)[C@@H]3[C@H]4C[C@H]([C@@H]5O[C@H]45)[C@@H]3[C@@]1(Cl)C2(Cl)Cl | – | 5.27 µM (active) |
| Clc1ccc(C(c2ccccc2Cl)C(Cl)(Cl)Cl)cc1 (stereo not given) | – | 72.3 µM (active) |
| CCCCCCCCCC[N+](C)(C)CCCCCCCCCC | – | 15.8 µM (active) |
| O=C(O)C(F)(F)C(F)(F)C(F)(F)C(F)(F)C(F)(F)C(F)(F)C(F)(F)C(F)(F)F | – | 90.4 µM (active) |
| Clc1ccc(C(Cl)(Cl)Cl)cc1 | inactive | – |
| CC(C)C(=O)OCC(C)(C)C(OC(=O)C(C)C)C(C)C (stereo not given) | inactive | – |
| Cc1cccc([N+](=O)[O-])c1 | inactive | – |
| CCSC(=O)N(CC)C1CCCCC1 | inactive | – |
| Nn1cnnc1 | inactive | – |
| C=CC(N)=O | inactive | – |

| Compound | outcome | AC50 |
| --- | --- | --- |
| CCC(C)(CC)c1cc(NC(=O)c2c(OC)cccc2OC)on1 | – | 83 µM (active) |
| COS(=O)(=O)OC | inactive | – |
| O=C(N[C@H]1CN2CCC1CC2)c1cc2ccoc2cn1 | inactive | – |
| CO/C=C(/C(=O)OC)c1ccccc1COc1cccc(C(F)(F)F)n1 | – | 5.64 µM (active) |
| CC#Cc1cc(C)nc(Nc2ccccc2)n1 | – | 9.09 µM (active) |
| Cc1ccccc1O | inactive | – |
| CCCCCCCCCc1ccc(O)cc1 | inactive | – |
| C[C@]12CCC(=O)C=C1CC[C@@H]1[C@@H]2CC[C@@]2(C)[C@H]1CC[C@]2(C)O | – | 0.647 µM (active) |
| CCOP(=S)(OCC)SCSC(C)(C)C | – | 18.6 µM (active) |
| O=S(=O)(O)C(F)(F)C(F)(F)C(F)(F)C(F)(F)F | inactive | – |
| COc1ccc(O)c(C(C)(C)C)c1 | inactive | – |
| C=CC(=O)NCNC(=O)C=C | – | 50 µM (active) |
| Oc1ccc(Cl)cc1Cl | inactive | – |
| CCC(=O)O[C@H]1CC[C@H]2[C@@H]3CCC4=CC(=O)CC[C@]4(C)[C@H]3CC[C@]12C | – | 9.78 µM (active) |
| Cc1ccc(O)c(C)c1 | inactive | – |
| Oc1ccc(C(c2ccc(O)cc2)(C(F)(F)F)C(F)(F)F)cc1 | – | 86.6 µM (active) |
| CCCCCCCCOC(=O)c1ccccc1C(=O)OCCCCCCCC | inactive | – |
| ClC1=C(Cl)[C@]2(Cl)[C@@H]3[C@@H]4C[C@@H]([C@H]5O[C@@H]45)[C@@H]3[C@@]1(Cl)C2(Cl)Cl | inactive | – |
| Oc1c(Cl)c(Cl)c(Cl)c(Cl)c1Cl | – | 3.29 µM (active) |
| CCOCCOC(C)=O | inactive | – |
